Assay outcomes as filed in PubChem BioAssay.
A selection: hits, their analogues and other compounds. The true share with any hit is near 1.8%.
PriA SSB inh = inhibitors of Klebsiella pneumoniae PriA binding to SSB C-terminal tail. AlphaScreen SSBct-PriA binding, biotinylated peptide. inhibition, % at 33 µM. actives 0.6% (n = 430,000); in the data active means inhibition mostly above about 37%, no sharp cut-off; inactive means mostly below about 20%;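 further: plate controls were negative control peptide for no effect and reference peptide for full effect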
DUSP3 inh = inhibitors of human VHR1 phosphatase (DUSP3); actives 0.52% (n = 290,000); inhibition, % at 13.3 µM; recombinant VHR phosphatase, pNPP absorbance; P51452; in the data active means inhibition above about 50%
Target sequence (P51452 whole entry, looked up): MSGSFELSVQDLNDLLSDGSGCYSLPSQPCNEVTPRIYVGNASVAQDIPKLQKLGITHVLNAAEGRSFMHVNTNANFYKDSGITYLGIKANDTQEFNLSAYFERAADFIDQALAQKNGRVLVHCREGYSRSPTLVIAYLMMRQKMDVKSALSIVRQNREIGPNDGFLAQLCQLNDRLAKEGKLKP
Sa RN4220 lethal = S. aureus RN4220 growth inhibition. OD600, 16 h. inhibition, % (no concentration beside the values). actives 0.33% (n = 330,000); in the data active means inhibition above about 85%;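 further: plate controls were untreated cells for no effect and reference antibiotic for full effect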
PfHsp40 rescue = compounds rescuing yeast from Plasmodium falciparum HSP40 toxicity. actives 0.68% (n = 340,000). AID 504582. S. cerevisiae expressing PfHsp40, growth rescue, ATP luminescence. growth rescue, % at 12.5 µM; in the data active means growth rescue above about 28%, passing the limit was not always enough;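 further: yeast W303a lacking pdr1 and pdr3 grown in galactose medium; growth measured after three days at 30 °C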
Sa ugtP lethal = compounds lethal to S. aureus RN4220 ugtP deletion mutant; OD600 growth, 16 h; growth inhibition, % (concentration not given with the values); actives 0.54% (n = 330,000); in the data active means growth inhibition above about 68%;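 further: plate controls were untreated wells for no effect and antibiotic for full effect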
Mtb hypoxia rep = inhibitors of hypoxia-regulated fluorescent reporter in Mycobacterium tuberculosis | M. tuberculosis hypoxia-regulated fluorescent reporter, fluorescence | fluorescence inhibition, % (test concentration not listed) | actives 0.1% (n = 300,000); in the data active means fluorescence inhibition mostly above about 23%, no sharp cut-off; inactive means mostly below about 17%
* = called active by the depositor; nt = no result shown; ! = not confirmed by another sample.

SMILES | PriA SSB inh | DUSP3 inh | Sa RN4220 lethal | PfHsp40 rescue | Sa ugtP lethal | Mtb hypoxia rep
OCC1NCC(O)C1O (configuration not stated) | nt | nt | 7 | nt | 10 | 9
Cc1ccc(-n2c(C)cc(C(=O)NS(=O)(=O)c3ccc(C)cc3)c2C)cc1 | 6 | 9 | 2 | 6 | 98* | 17
Cn1cc(C(=O)c2cccc(Cl)c2)cc1C=NO | -2 | nt | -2 | nt | 0 | -4
CCc1cc(=O)[nH]c(-n2nc(C)cc2NC(=O)COC)n1 | 39* | nt | nt | nt | nt | nt
CCOC(=O)C(N=Nc1c(C)n(C)n(-c2ccccc2)c1=O)=C(C)O | 8 | nt | nt | nt | nt | nt
CC(Oc1cccc2c1CCN(Cc1ccc(Br)cc1)C2=O)c1ccccc1 (configuration not stated) | -7 | nt | nt | nt | nt | nt
CCOC(=O)NCCn1ccnc1C | -1 | nt | nt | nt | nt | nt
COc1ccc2oc(C(=O)OCC(=O)c3ccc4c(c3)OCCO4)c(C)c2c1 | 1 | 15 | 3 | 72* | 16 | 8
CCCc1sc(N/N=C/c2ccccn2)nc1-c1ccc(F)cc1 | nt | -5 | nt | 38* | nt | nt
O=C(NCCCn1ccnc1)C(=O)NCC1OCCN1S(=O)(=O)c1ccc(Cl)cc1 (configuration not stated) | 61* | -4 | 5 | 0 | -1 | -4
COc1cccc(NC(=O)NCCSC2CCOCC2)c1OC | 10 | nt | nt | nt | nt | nt
O=C(NC1CCC(Oc2ccccn2)CC1)c1ccc[nH]c1=O (configuration not stated) | -12 | nt | nt | nt | nt | nt
CN(C)CCN(CC1CCCN(Cc2ccccc2F)C1)C(=O)c1ccc(Cl)cc1 (configuration not stated) | -3 | 11 | 4 | 1 | 5 | 18
Cc1ccc(SCC(O)=C(C#N)c2nc3ccccc3s2)cc1 | -4 | nt | 97* | nt | 92* | 6
Cc1ccc(N(C(=O)c2csnn2)C(C(=O)NC2CCCCC2)c2ccccn2)c(C)c1 (configuration not stated) | -6 | 30 | nt | 0 | nt | nt
COc1cccc(-c2nnc(NC(=O)c3ccc(Cl)s3)o2)c1 | -16 | 23 | 100* | 1 | 100* | 3
CC(C)(C)c1ccc(NC(=O)c2ccccc2)c([N+](=O)[O-])c1 | 59* | -38 | 1 | 1 | 7 | -2
Nc1ccnc(-c2ccccn2)n1 | 151* | nt | nt | nt | nt | nt
CC(=O)c1cccc(NC(=O)CSc2ccc(-c3ccccn3)nn2)c1 | 48*! | 19 | -1 | -1 | 6 | 10
O=C(Nc1nc(-c2ccccn2)cs1)c1cc(Cl)ccc1Cl | 86* | nt | nt | nt | nt | nt
Cc1cc2ccccn2c1C(=O)c1ccc(NN)c([N+](=O)[O-])c1 | 47* | 17 | 3 | 1 | -3 | 4
O=C(Nc1nc(-c2ccc([N+](=O)[O-])cc2)cs1)c1ccccc1Br | -9 | nt | nt | nt | nt | nt
O=C(Nc1cccc(I)c1)C(=O)c1c(O)[nH]c2ccccc12 | -1 | nt | nt | nt | nt | nt
O=C1/C(=C/c2cccs2)CCC/C1=C\c1cccs1 | 8 | -17 | nt | 0 | nt | nt
COc1ccc(Cl)cc1NC(=O)NCCn1nc(-c2ccccn2)n(C)c1=O | -6 | nt | nt | nt | nt | nt
SMILES | PriA SSB inh | DUSP3 inh | Sa RN4220 lethal | PfHsp40 rescue | Sa ugtP lethal | Mtb hypoxia rep
OCC1OC(OCC2OC(O)C(O)C(O)C2O)C(O)C(O)C1O (configuration not stated) | nt | nt | 9 | nt | 1 | 4
O=C(c1cc2ccccc2oc1=O)N1CCN(Cc2nc(-c3ccco3)cs2)CC1 | -4 | nt | nt | nt | nt | nt
N#CCCCC#Cc1ccc2c(c1)COc1c3ccccc3nn1-2 | -3 | nt | 4 | 124* | 15 | 9
O=c1c(-c2nc(C3CC3)no2)cccn1Cc1c(F)cccc1Cl | 8 | nt | nt | nt | nt | nt
CCCN1CCCc2cc(CCNS(=O)(=O)c3ccc(OC)cc3)ccc21 | 62* | nt | nt | nt | nt | nt
Cc1ccc(C)c2c1cc(C)c1nnc(SCC(=O)N3CCCc4ccccc43)n12 | -4 | 60* | 1 | -1 | 7 | -2
c1ccc(-c2ccc(OCCCn3cncn3)cc2)cc1 | -16 | -11 | 11 | 269* | 6 | nt
Cc1ccc(NC2(c3nnnn3-c3c(C)cccc3C)CCCCC2)cc1 | 1 | -11 | 19 | 66* | 18 | -3
Cc1ccc(-n2nc3c(=O)n(CCCC(=O)NCc4ccc(C)o4)nc(C)c3c2C)cc1 | -9 | -9 | 2 | 0 | 1 | 6
COc1ccc(C(=O)Nc2cc(C)nn2-c2nc3c(cnn3-c3ccc(C)c(C)c3)c(=O)[nH]2)cc1OC | 91* | nt | nt | nt | nt | nt
O=C(CN1CCN(CC(O)c2ccco2)CC1)N1CCc2ccccc21 (configuration not stated) | -7 | nt | nt | nt | nt | nt
Cc1nc(N2CCOCC2)nc(C)c1NC(=O)c1c(F)cccc1F | -1 | nt | nt | nt | nt | nt
CC(C)CN1CCC(=O)N(C(CO)c2ccccc2)CC1 (configuration not stated) | nt | nt | 0 | nt | -15 | 2
COc1ccnc2c1c(=O)n(Cc1c(F)cccc1Cl)c(=O)n2C | 0 | 50* | 3 | 0 | 4 | 6
CCc1cc(C(=O)N2CCCC(CCC(=O)N3CCN(c4ccccn4)CC3)C2)no1 (configuration not stated) | 4 | 11 | 3 | 1 | 1 | 9
CC(C)c1ccc(OCC(=O)NNC(=S)NC(=O)c2ccco2)c(Br)c1 | 2 | 14 | 26 | 2 | 9 | 15
COc1ccc(Br)cc1CNC(=O)Nc1cccs1 | 12 | 19 | 91* | 1 | 87* | -16
CCOC(=O)N1CCN(S(=O)(=O)c2ccc(C(=O)Nc3ccc4nc(C)sc4c3)cc2)CC1 | -17 | nt | nt | nt | nt | nt
O=C1NC(=S)SC1=Cc1ccc(Cl)cc1 | 0 | nt | 95* | -1 | 99* | -3
CC(c1ccc2c(c1)OCO2)n1c(=S)[nH]c2ccccc2c1=O (configuration not stated) | 4 | nt | -15 | 75* | -44 | 6
Cc1cc(C)c2c(c1)-c1cc(C)nn1C(c1ccc3c(c1)OCO3)N2 (configuration not stated) | -21 | 56* | 11 | 0 | 54 | 5
CCN(CC)c1ccc(C=NNC(=O)c2c(Cl)cnn2C)c(O)c1 | 47 | nt | 5 | nt | 7 | 14
CN(C)S(=O)(=O)c1ccc(C(=O)OCC(=O)Nc2ccc3c(c2)OCO3)cc1 | 7 | nt | 5 | -1 | 5 | 21*
N/C(=N\OC(=O)c1ccc2ccccc2c1)c1ccccn1 | nt | 17 | nt | -2 | nt | nt
O=C(Nc1ccc(Nc2ccccc2)cc1)C(Cl)Cl | 16 | -7 | -4 | 8 | 22 | 16
CC(C)(C)c1ccc(NC(=O)c2ccc(Br)cc2)c([N+](=O)[O-])c1 | 41 | nt | nt | nt | nt | nt
Cc1csc(NC(=O)CCCCCN2C(=O)/C(=C\c3cccs3)SC2=S)n1 | 7 | nt | nt | nt | nt | nt
COC(=O)c1ccc(CSc2nc3sc4c(c3c(=O)n2-c2ccccc2)CCCC4)cc1 | -1 | nt | nt | nt | nt | nt
Oc1c(CNc2ccccc2)cc(COCc2ccccc2)c2cccnc12 | 34 | nt | 9 | 53* | 3 | 0
